# Laboratory results reported in PubChem BioAssay (EPA / NIEHS).
# The source made the active and inactive calls. Rule for the calls: active = hit-call score of the fitted dose curve at least 0.9, where 1 is the maximum; inactive = score below 0.9.
# Read-out: CYP3A5 (gene 1577)
# Test: LTEA_HepaRG_CYP3A5: Life Technologies and Expression Analysis (LTEA) Assay for CYP3A5 using HepaRG (AID 2283493)
# Details: mRNA level, 48 h; actives raise or lower the signal
# Procedure: LTEA_HepaRG is a cell based, multiplexed-readout assay that uses HepaRG, a human liver cell line, with measurements taken at 48 hours after chemical dosing on a 96-well plate.LTEA_HepaRG_CYP3A5 is one of 102 assay component(s) measured in the LTEA HepaRG cell culture assay. It is a marker of NR mediated metabolism.Data from the assay component LTEA_HepaRG_CYP3A5 was analyzed into 1 endpoint. This assay endpoint, LTEA_HepaRG_CYP3A5, was analyzed with bidirectional fitting relative to DMSO as the negative control and baseline of activity. Using a type of inducible reporter, measures of mRNA induction for gain or loss-of-signal activity can be used to understand regulation of transcription factor activity. To generalize the intended target to other relatable targets, this assay endpoint is annotated to the cyp intended target family, where the subfamily is xenobiotic metabolism.
# A total of 1060 chemcials from the ToxCast library were tested in eight-point concentration-response experiments. Cell culture and cytotoxicity assays were conducted at Thermo Fisher Scientific's Custom Services facility (Madison, WI). A single lot of human HepaRG cells (Thermo Fisher Scientific, Frederick, MD) was used for the cell culture experiments. 96-well format collagen type I coated plates of human HepaRG cells were prepared using established methods. Briefly, cryopreserved HepaRG cells were thawed, plated at a density of approximately 100,000 cells/well in HepaRG Thaw, Plate, and General Purpose media (HPRG770, Thermo Fisher Scientific), and incubated for 48 hours. 0.5% DMSO was selected as vehicle control to balance the requisite need of DMSO in HepaRG cultures to maintain differentiation (for example, baseline metabolism, proportions of hepatocytes vs. cholangiocytes), while enabling further hepatic receptor pathway activation (for example, PXR and CAR) in response to chemical exposure. 48 hours after plating, the culture medium was replaced with HepaRG Serum-Free Incudtion Media. Cells were exposed to each test chemical in duplicate and maintained in CO2 incubators for another 48 hours. Chemical plates were thawed to room temperature and 200x concentrations of treatment groups were prepared. 8-point conentration-reponse curves were made with the highest exposure at 100 uM, followed by half-log dilutions, all in 0.5% DMSO. Each test plate contained variouse controls, induction positive controls (1mM phenobarbital), cytotoxicity positive controls ([…] aflatoxin B1), vehicle controls (0.5% DMSO), and total lysis controls (0.5% DMSO). Cell morphology images were taken using an Essen IncuCyte FLR automated microscope, with six 96-well plates imaged in about 24 minutes. Images were captured and exported and JPEG files. Spent culture media was transfered to black-well plates for the LDH assay, and remaining media was sorted at -80 C for later use. Cells were treated with RLT buffer and frozen until shipped for gene expression analysis. Total RNA was isolated from the cell suspension in 75 uL of Buffer RLT (Qiagen, Germantown, MD 20874) by Quintiles/Expression Analysis (Durham, NC) using a custom isolation procedure. Total RNA from each plate well was transferred to a preamplification plate. Fluidigm's 96.96 Dynamic ArrayTM (Fluidigm, Amsterdam, the Netherlands) technology was used for gene expression analyses by quantitative reverse transcription polymerase chain reaction (qRT-PCR, performed by Quintiles/Expression Analysis, Durham, NC)89. Standard TaqManTM Assays (Applied Biosystems/ThermoFisher Scientific, Foster City, CA) were used to assess the expression of 93 genes selected based on their selectivity and sensitivity to important hepatic receptors known to be modulated by environmental chemicals; importance in human hepatocyte functionality; and hepatotoxicity. […]
Structure (SMILES),outcome,AC50
CC(C)(O)c1ccc(CNC(=O)c2cccnc2Oc2ccc(F)cc2)cc1,inactive,
CCCCCCC(C=O)=Cc1ccccc1,inactive,
COc1ccc(OC(F)(F)F)cc1CN[C@H]1CCCN[C@H]1c1ccccc1,,78.5 µM (active)
CC(=O)S[C@H](C(=O)N[C@H]1Cc2ccccc2[C@H]2CCC[C@@H](C(=O)O)N2C1=O)C(C)C,inactive,
C=CCCCCCCCCCCCC,inactive,
O=C1NC(=O)C(c2ccccc2)(c2ccccc2)N1,inactive,
CCCCC(CC)CO (stereo not given),inactive,
Oc1ccc(O)cc1,inactive,
CC(C)NCC(O)c1ccc(O)c(O)c1 (stereo not given),,0.153 µM (active)
CCCCOC(=O)CCCCC(=O)OCCCC,inactive,
Cc1ccc(C(C)(C)C)c(O)c1,inactive,
NC=O,inactive,
CC(COCC(C)OC(=O)c1ccccc1)OC(=O)c1ccccc1 (stereo not given),inactive,
C=CCc1ccc(OC)c(OC)c1,inactive,
NC(=Nc1ccccc1)Nc1ccccc1,inactive,
CCc1cc(C2=C(C(=O)O)N(c3ccccc3C(F)(F)F)S(=O)(=O)c3ccccc32)cc2c1OCO2,inactive,
C/C=C/c1ccc(OC)cc1,inactive,
O=Cc1ccccc1C=O,inactive,
COc1ccc(C(=O)Nc2nc3ccccc3c(NCc3ccccc3)c2C#N)cc1,,2.67 µM (active)
CC(=O)OC1CC(C)OC(C)O1 (stereo not given),inactive,

Structure (SMILES),outcome,AC50
CCCC(=O)O,inactive,
S=c1[nH]c2ccccc2s1,inactive,
O=C1OC(c2ccc(O)cc2)(c2ccc(O)cc2)c2ccccc21,,62.1 µM (active)
O=C(N[C@@H](c1ccccc1)[C@@H]1CCCCN1)c1cccc(C(F)(F)F)c1Cl,,90.6 µM (active)
CC(=O)OCC(COC(C)=O)OC(C)=O,inactive,
Cc1c(C)c2c(c(C)c1O)CCC(C)(COc1ccc(CC3SC(=O)NC3=O)cc1)O2 (stereo not given),,15.8 µM (active)
CC(C)OC(=O)C(C)(C)Oc1ccc(C(=O)c2ccc(Cl)cc2)cc1,inactive,
CC1(C)C(=O)NC(=O)N1CO,inactive,
CC(=O)O,inactive,
O=C1O[C@H]([C@H](O)CO)C(O)=C1O,inactive,
Cc1ccc(-c2cc(C(F)(F)F)nn2-c2ccc(S(N)(=O)=O)cc2)cc1,,82 µM (active)
CCCCCCC(CCCCCCCCCCC(=O)OCC(COC(C)=O)OC(C)=O)OC(C)=O (stereo not given),inactive,
OCC(CO)n1cnc(-c2ccc(F)cc2)c1-c1ccnc(Oc2ccccc2)n1,inactive,
O=[Si]=O,inactive,
COC(=O)CCC(=O)OC,inactive,
CCCCCCCCCC[N+](C)(C)[O-],inactive,
CC1=C(C)S(=O)(=O)CCS1(=O)=O,inactive,
NC1CCCCC1,inactive,
CCCCC(CC)COP(=O)(OCC(CC)CCCC)OCC(CC)CCCC (stereo not given),inactive,
Cc1occc(=O)c1O,inactive,
